The whole screen tested about 420,000 compounds, of which about 64,000 (15%) were called active. About 27% were inconclusive and are not listed. The call rests on the fitted dose curve; in most records, active means well fitted inhibition curve with a large enough effect; inconclusive means small, poorly fitted or top-dose-only effect; inactive means flat fitted curve, though single readings scatter. Only a sample is shown. Where a call stands in place of a potency, no number is given.
Test: qHTS for Inhibitors of human tyrosyl-DNA phosphodiesterase 1 (TDP1): qHTS in cells in absence of CPT; further: nearly all actives have a fitted effect of over 55% in size
Conditions: DT40 Tdp1-/- hTDP1 cells, no CPT, ATP luminescence, 48 h; activity change, negative = growth inhibition: at 46.2 µM (top of the series)
Summary of the method: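 Readout: luminescence from CellTiter-Glo after 30 min in the dark at RT. Cells: DT40 Tdp1-/- with stable hTDP1, 400/well. Exposure: compounds alone, ≥48 hr, 37 °C.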
Potency means the concentration at half of the fitted maximal effect.

Row | Structure (SMILES) | Potency
1 | COC(=O)NNC1=CC(=O)CC(C)(C)C1 | inactive
2 | CCc1ccc(NC(=O)NC(C)c2ccc3c(c2)OCO3)cc1 (stereo not given) | inactive
3 | CCCc1nc(N)nc2c1C(=O)CC(C)(C)C2 | inactive
4 | CC1CCCC(C)N1C(=O)CSc1nnnn1C1CCCC1 (stereo not given) | inactive
5 | O=C(CCN1CCN(C/C=C/c2ccccc2)CC1)Nc1cccc(F)c1 | inactive
6 | O=C1C(=O)N(CCCN2CCOCC2)C(c2ccc([N+](=O)[O-])cc2)/C1=C(\O)c1ccc2c(c1)OCCO2 (stereo not given) | inactive
7 | CCn1c(C(C)C)n[nH]c1=S | inactive
8 | N#Cc1ccccc1NC(=O)c1ccc2c(c1)OCO2 | inactive
9 | c1ccc(C[C@H]2CNCCN2CCC23CC4CC(CC(C4)C2)C3)cc1 | 10.3 µM (active)
10 | COc1ccc(NC(=O)CN(C)C(=O)Cc2coc3cc(C)c(C)cc23)cc1 | inactive
11 | Cc1cccc(OCC(=O)NC2CC(C)(C)NC(C)(C)C2)c1 | inactive
12 | O=C(Nc1ccncc1)c1ccc([N+](=O)[O-])cc1Cl | inactive
13 | CC(N)=NCc1cccc(CN)c1 | inactive
14 | COc1ccccc1C(=O)N/C(=C/c1ccco1)C(=O)Nc1ccc(C(=O)O)cc1 | inactive
15 | CC(=O)Nc1ccc2c3c(ccc([N+](=O)[O-])c13)CC2 | inactive
16 | O=C1CCC(=O)N1CCC(=O)N(C(=O)NC1CCCCC1)C1CCCCC1 | inactive
17 | CC(=O)NC1=NN(C(C)=O)C(C)(CCS(=O)(=O)c2ccc(Cl)c(Cl)c2)S1 (stereo not given) | inactive
18 | O=C(Nc1ccccc1C(=O)NCC1CCCO1)c1ccccc1F (stereo not given) | inactive
19 | O=C(NCCN1CCOCC1)/C(=C/c1ccc(F)cc1)NC(=O)c1ccccc1 | inactive
20 | CSc1nc2ccc(S(=O)(=O)N3CCc4ccccc43)cc2s1 | 23.1 µM (active)
21 | N#C/C(=C(\O)C(F)(F)F)c1nnc2n1CCCCC2 | inactive
22 | Cc1ccc(C(=O)N(CC(=O)NC2CCCC2)c2ccc(F)cc2)s1 | inactive

Row | Structure (SMILES) | Potency
23 | CCOc1ccc(NC(=S)N2CCC(NC(=O)c3ccccc3)CC2)cc1 | inactive
24 | CCOC(=O)COn1c(=O)c(-c2ccc(OCC)cc2)[n+]([O-])c2ccccc21 | inactive
25 | O=C(Cn1c(=O)n(Cc2ccco2)c(=O)c2ccccc21)NCC1CCCO1 (stereo not given) | inactive
26 | Cc1ccc(C)n1-c1nnc(N2CCC(C(=O)NCc3ccccc3Cl)CC2)s1 | 18.4 µM (active)
27 | CCN(CC(=O)NCc1cccs1)C(=O)c1ccc(OC)c(S(=O)(=O)N2CCOCC2)c1 | inactive
28 | Cc1nc(COc2cc3oc(=O)cc(C)c3cc2Cl)cs1 | inactive
29 | N#Cc1ccc[n+](CC(=O)c2ccc(O)c(O)c2)c1 | inactive
30 | Oc1ccc2ccccc2c1N=Nc1nccs1 | 0.651 µM (active)
31 | CC(C)OCCCNC(=O)c1cc(Sc2ccc(F)cc2)nc2ccccc12 | inactive
32 | CC(C)C(=O)OCC(=O)Nc1ccc2c(c1)CCC2 | inactive
33 | Cc1ccc(S(=O)(=O)N2CCCCC2)cc1NC(=O)[C@@H]1CCCN1C(=O)c1cccs1 | inactive
34 | CC(=O)c1ccc(S(=O)(=O)NCc2nnnn2-c2ccccc2)cc1 | inactive
35 | CC(=O)NCCc1ccc(S(=O)(=O)Nc2ccc(C)c(S(=O)(=O)N3CCOCC3)c2)cc1 | inactive
36 | COc1cc(C(O)c2nc3ccccc3n2C)cc(OC)c1OC (stereo not given) | 18.4 µM (active)
37 | Cn1nc(-c2ccccc2)c2cc([N+](=O)[O-])ccc21 | inactive
38 | CCOC(=O)C=Cc1ccc(C(=O)OCC)[nH]1 | 8.2 µM (active)
39 | Cc1ccc(O)c(CCc2ccccc2)n1 | inactive
40 | O=C(C1=C(O)C(=O)N(c2ncccn2)C1c1cccs1)c1ccco1 (stereo not given) | inactive
41 | COCCn1c(=S)[nH]c2cc(C(=O)NCCc3ccc(OC)c(OC)c3)ccc2c1=O | inactive
42 | O=C(COc1ccc2c(c1)CCC2)N1CCN(c2ccc(F)cc2)CC1 | inactive
43 | CCCCN(C(=O)c1cccc(N2C(=O)c3ccccc3C2=O)c1)c1c(N)n(CCCC)c(=O)[nH]c1=O | inactive
44 | CCC1CCCCN1C(=O)Cn1c(=O)n(CCCCCC(=O)NCc2ccccc2)c(=O)c2sccc21 (stereo not given) | 13 µM (active)

Row | Structure (SMILES) | Potency
45 | CCOC(=O)N1CCN(Cc2nc3cc(NC(=O)CC)ccc3n2CC)CC1 | 29.1 µM (active)
46 | O=[N+]([O-])c1ccc(Oc2ccc(F)cc2Br)c2ccncc12 | 23.1 µM (active)
47 | CCCCNC(=O)N1CCCC(N(C)CCc2ccc(OC)c(OC)c2)C1 (stereo not given) | inactive
48 | O=C(CSc1n[nH]c(-c2cccs2)n1)N1CCCCC1 | inactive
49 | CC1(C)CC(=O)c2sc(N)nc2C1 | inactive
50 | O=C(C1CCCO1)N1CCN(C(=S)NC2CC2)CC1 (stereo not given) | inactive
51 | CCc1ccc(NC(=O)c2cc(S(=O)(=O)N3CCCC(C)C3)cn2C)cc1 (stereo not given) | inactive
52 | CC(C)NS(=O)(=O)c1ccc(CCC(=O)N2CCOCC2)cc1 | inactive
53 | Cc1noc(C)c1S(=O)(=O)N(C)C[C@H]1Oc2ccc(NC(=O)C3CCCCC3)cc2C(=O)N([C@H](C)CO)C[C@@H]1C | inactive
54 | COC(=O)c1cccc(C(=O)N2CCC(CCC(=O)NCc3ccc(F)cc3)CC2)c1 | inactive
55 | C=CCOc1nc2c(c(=O)n(C)c(=O)n2C)n1Cc1ccc(Cl)cc1Cl | 14.6 µM (active)
56 | CCC(C)(C)NC(=O)CN(C(=O)CCC(=O)Nc1cc(C)ccn1)c1ccc2c(c1)OCCO2 | inactive
57 | N#Cc1c(NC(=O)C2CCCO2)sc2c1CCCCC2 (stereo not given) | inactive
58 | O=C(Nc1ccccc1)N1CCC(C(=O)N2CCN(Cc3ccccc3)CC2)CC1 | inactive
59 | O=c1c2ccccc2c(-c2ccccc2)nn1Cc1ccccc1 | inactive
60 | CCCNc1ncnc2sc(C)c(C)c12 | 13 µM (active)
61 | COc1ccc(NC(=O)CN(C)C(=O)c2ccc(NC3CC3)c([N+](=O)[O-])c2)cc1 | inactive
62 | COC(=O)c1cc(C(=O)OCC(=O)Nc2cc(C)on2)cc([N+](=O)[O-])c1 | inactive
63 | O=C(COC(=O)c1c2c(nc3ccccc13)CCCC2)c1ccc(Br)s1 | 7.31 µM (active)
64 | O=C(C1CC(=O)N(c2ccc(Br)cc2)C1)N1CCCC1 (stereo not given) | inactive
65 | COc1ccccc1C(=O)Nc1ccnn1C1CCN(C(=O)C(C)(C)C)CC1 | inactive

Source: PubChem BioAssay AID686978 (National Center for Advancing Translational Sciences (NCATS), 2013)
